The record followed here is PubChem BioAssay (NCI).

Test systems include HCT-15 colon; HT29 colon; SNB-75 CNS; SNB-19 CNS; U251 CNS; PC-3 prostate; SK-MEL-5 melanoma; UACC-62 melanoma; LOX IMVI melanoma; SK-MEL-28 melanoma; SK-MEL-2 melanoma; EKVX NSCLC; SN12C renal; UO-31 renal; TK-10 renal; ACHN renal; CAKI-1 renal; CCRF-CEM leukemia; MOLT-4 leukemia; A498 renal.
Common to all, as to assay: NCI-60 one-dose screen, 48 h (100 = growth as untreated, 0 = no growth, -100 = all killed)
Common to all, as to details: 10 µM unless noted

Molecules are shown by their SMILES. Compounds without any hit were thinned out: in the full panel of roughly 83,000, 20% have a hit.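 The endpoint reported here, percent growth, reads 100 for growth as untreated, 0 for no net growth and -100 for all cells dead.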 Active and inactive are the calls of the source. The calls were made as follows: active = growth percent below 10; inactive = the rest.

Take `CCOC(=O)n1cc(-c2nonc2-c2cn(C)c3ccc(OC)cc23)c2cc(F)ccc21`: the growth is 69.2% (inactive) with HCT-15 colon; 71.1% (inactive) in the test with HT29 colon; 70.2% (inactive) with SNB-75 CNS; 76.1% (inactive) in the test on SNB-19 CNS; 83.1% (inactive) in the test on U251 CNS; 65% (inactive) with PC-3 prostate. Moreover, the growth in the test on SK-MEL-5 melanoma was 92% (inactive); in the test with UACC-62 melanoma, 52.6% (inactive); in the test on LOX IMVI melanoma, 72.2% (inactive); in the test with SK-MEL-28 melanoma it was 99.6% (inactive); in the test with SK-MEL-2 melanoma, 99.8% (inactive); with EKVX NSCLC, 73.3% (inactive). Also, the growth in the test with SN12C renal is 77.5% (inactive); in the test on UO-31 renal, 52.1% (inactive); with TK-10 renal, 94.2% (inactive); with ACHN renal it was 60.2% (inactive); with CAKI-1 renal, 52.2% (inactive); in the test on CCRF-CEM leukemia it was 80.9% (inactive). Besides, the growth in the test on MOLT-4 leukemia is 80.3% (inactive).
`COC(=O)c1nc(-c2ccc(C)cc2)oc1S(=O)(=O)c1ccc(Cl)cc1`: the growth in the test on HCT-15 colon is 73.5% (inactive); with HT29 colon, 102% (inactive); with SNB-75 CNS it was 100% (inactive); in the test with SNB-19 CNS, 96.4% (inactive); in the test with U251 CNS, 93.4% (inactive); in the test on PC-3 prostate it was 97% (inactive). For the same compound, the growth in the test on SK-MEL-5 melanoma is 96.5% (inactive); in the test on UACC-62 melanoma it was 90.4% (inactive); with LOX IMVI melanoma it was 42.3% (inactive); in the test on SK-MEL-28 melanoma, 99% (inactive); in the test on SK-MEL-2 melanoma, 102% (inactive); with EKVX NSCLC, 108% (inactive). Also, the growth in the test with SN12C renal was 83.6% (inactive); in the test on UO-31 renal, 75.1% (inactive); in the test with TK-10 renal, 93.5% (inactive); in the test on CAKI-1 renal, 95% (inactive); in the test with A498 renal, 113% (inactive); with CCRF-CEM leukemia, -15.8% (active). For the same compound, the growth in the test on MOLT-4 leukemia is -21% (active).
On to `Cc1cccc(-c2nnc(SCC(=O)Nc3ncc(Cc4ccccc4)s3)n2N2C(=O)CSC2=S)c1`, for which the growth is 78.5% (inactive) in the test on HCT-15 colon; 81.2% (inactive) with HT29 colon; -7.46% (active) in the test with SNB-75 CNS; 54.1% (inactive) with SNB-19 CNS; 34.6% (inactive) with U251 CNS; 57.3% (inactive) in the test on PC-3 prostate. Also, the growth with SK-MEL-5 melanoma was 75.9% (inactive); in the test with UACC-62 melanoma, 20.1% (inactive); in the test with LOX IMVI melanoma, 23.5% (inactive); in the test with SK-MEL-28 melanoma, 51.3% (inactive); in the test on SK-MEL-2 melanoma, 75.6% (inactive); in the test on EKVX NSCLC, 73.4% (inactive). Further, the growth is 19.1% (inactive) in the test on SN12C renal; 72.3% (inactive) in the test with UO-31 renal; 47.3% (inactive) with TK-10 renal; 43.8% (inactive) in the test on ACHN renal; 23.3% (inactive) with CAKI-1 renal; 64.8% (inactive) with A498 renal. Besides, the growth with MOLT-4 leukemia was 87.5% (inactive).
As for `COc1ccc(Oc2nc(Nc3ccc(N4CCOCC4)cc3)ncc2NC(=O)c2cccc(C(F)(F)F)c2)cc1`, the growth in the test on HCT-15 colon is 58.6% (inactive); in the test with HT29 colon it was 42.2% (inactive); with SNB-75 CNS, 82.3% (inactive); in the test with SNB-19 CNS it was 87.5% (inactive); with U251 CNS, 69.3% (inactive); with PC-3 prostate, 53.7% (inactive). Also, the growth in the test with SK-MEL-5 melanoma was 92.2% (inactive); in the test on UACC-62 melanoma it was 78.4% (inactive); in the test on LOX IMVI melanoma, 52.4% (inactive); in the test on SK-MEL-28 melanoma it was 99.5% (inactive); in the test on SK-MEL-2 melanoma it was 97.2% (inactive); with EKVX NSCLC it was 81.3% (inactive). Also, the growth with SN12C renal was 85.8% (inactive); with UO-31 renal, 71.2% (inactive); in the test with TK-10 renal, 93% (inactive); in the test with CAKI-1 renal, 88.9% (inactive); with A498 renal it was 63.4% (inactive); in the test on CCRF-CEM leukemia, 49.9% (inactive). The growth with MOLT-4 leukemia is 43.7% (inactive).
With `CNC(=O)c1cc(Oc2ccc3nc(NC(=O)Nc4ccc(C(F)(F)F)cc4)sc3c2)ccn1`, the growth in the test on HCT-15 colon was 54.2% (inactive); in the test with HT29 colon, 78.4% (inactive); in the test with SNB-75 CNS, 29.1% (inactive); in the test with SNB-19 CNS it was 79.3% (inactive); in the test on U251 CNS, 22.4% (inactive); in the test with PC-3 prostate, 58.8% (inactive). Also, the growth is 56.9% (inactive) in the test on SK-MEL-5 melanoma; 56% (inactive) in the test on UACC-62 melanoma; 48.1% (inactive) in the test with LOX IMVI melanoma; 68.9% (inactive) in the test on SK-MEL-28 melanoma; 92.9% (inactive) in the test with SK-MEL-2 melanoma; 53.5% (inactive) with EKVX NSCLC. For the same compound, the growth in the test with SN12C renal is 71.1% (inactive); in the test on UO-31 renal it was 65% (inactive); with TK-10 renal, 55.3% (inactive); in the test with ACHN renal, 73.4% (inactive); in the test on CAKI-1 renal it was 92% (inactive); in the test with CCRF-CEM leukemia it was 68.1% (inactive). In addition, the growth with MOLT-4 leukemia is 73.3% (inactive).
In the case of `CCCc1cc(C(N)=S)ccn1`, the growth is 102% (inactive) in the test with HCT-15 colon; 97.6% (inactive) in the test with HT29 colon; 103% (inactive) in the test with SNB-75 CNS; 115% (inactive) with SNB-19 CNS; 103% (inactive) in the test with U251 CNS; 98.3% (inactive) with PC-3 prostate. The growth with SK-MEL-5 melanoma is 107% (inactive); with UACC-62 melanoma it was 108% (inactive); in the test with LOX IMVI melanoma, 96.7% (inactive); in the test with SK-MEL-28 melanoma it was 116% (inactive); in the test with SK-MEL-2 melanoma, 103% (inactive); in the test with EKVX NSCLC it was 99.1% (inactive). Also, the growth in the test with SN12C renal is 105% (inactive); with UO-31 renal it was 76.4% (inactive); in the test with TK-10 renal it was 100% (inactive); with CAKI-1 renal it was 96.1% (inactive); with A498 renal, 125% (inactive); in the test on CCRF-CEM leukemia, 113% (inactive). Moreover, the growth in the test on MOLT-4 leukemia is 105% (inactive).
Take `O=C(Nc1ncc(Cc2cccc(C(F)(F)F)c2)s1)c1ccc(-n2cnnn2)cc1`: the growth in the test with HCT-15 colon was 38.7% (inactive); in the test with HT29 colon it was 62% (inactive); in the test on SNB-75 CNS, 83.4% (inactive); with SNB-19 CNS, 59.7% (inactive); in the test on U251 CNS it was 64.4% (inactive); with PC-3 prostate it was 54.1% (inactive). Moreover, the growth in the test on SK-MEL-5 melanoma is 37.8% (inactive); in the test on UACC-62 melanoma it was 19.8% (inactive); in the test on LOX IMVI melanoma, 46.6% (inactive); with SK-MEL-28 melanoma it was 52.7% (inactive); with SK-MEL-2 melanoma, 89.4% (inactive); in the test on EKVX NSCLC it was 40.2% (inactive). Further, the growth in the test on SN12C renal was 79.9% (inactive); with UO-31 renal, 48.3% (inactive); in the test with TK-10 renal, 50.4% (inactive); in the test on CAKI-1 renal it was 30.1% (inactive); with A498 renal, 54.7% (inactive); in the test on CCRF-CEM leukemia, 55.3% (inactive). Besides, the growth in the test with MOLT-4 leukemia is 39.4% (inactive).
